Among the test systems are AAK1; ABL1-nonphosphorylated; ABL1-phosphorylated; ABL2; ACVR1B; ACVR1; ACVR2A.
Common to all, as to conditions: n = 1
[1] abbreviates: concentration: 1 μM, replicates: in singlicate.

The structures appear in SMILES notation. Like-named read-outs stand apart in the source and are kept apart here.
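Further: KINOMEscan kinase panel screen.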

As for `CCCc1ccc(S(=O)(=O)NC2CCN(c3ccnc(Nc4ccc(F)cc4)n3)C2)cc1` (centres unmarked) [GSK1379715], the “%Inh” value in the experiment on AAK1 (setting [1]) was 1%; in the experiment with ABL1-nonphosphorylated (setting [1]) it was 0%; with ABL1-phosphorylated (setting [1]) it was 0%; in the experiment with ABL2 (setting [1]), 6%; in the experiment on ACVR1B (setting [1]) it was 0%; in the experiment on ACVR1 (setting [1]), 16%. Also, the “%Inh” value in the experiment with ACVR2A (setting [1]) was determined as 0%.

Take `COc1ccc(CNC(=O)NC2CCN(c3ccnc(Nc4cc(OC)c(OC)c(OC)c4)n3)C2)cc1` (centres unmarked) [GSK1379748]: the “%Inh” value in the experiment with AAK1 (setting [1]) is given as 49%; in the experiment on ABL1-nonphosphorylated (setting [1]) it was 0%; with ABL1-phosphorylated (setting [1]), 0%; with ABL2 (setting [1]), 0%; in the experiment with ACVR1B (setting [1]), 0%; in the experiment on ACVR1 (setting [1]), 15%. Moreover, in the experiment on ACVR2A (setting [1]), the “%Inh” value worked out at 0%.

As for `O=C(Nc1ccc2c(c1)OCO2)NC1CCN(c2ccnc(Nc3ccc(F)cc3)n2)C1` (centres unmarked) [GSK1379724], the “%Inh” value is 12% in the experiment with AAK1 (setting [1]); 0% in the experiment with ABL1-nonphosphorylated (setting [1]); 0% in the experiment on ABL1-phosphorylated (setting [1]); 9% in the experiment with ABL2 (setting [1]); 0% in the experiment with ACVR1B (setting [1]); 0% in the experiment with ACVR1 (setting [1]). In addition, the “%Inh” value in the experiment with ACVR2A (setting [1]) stood at 0%.

With `Nc1nc(-c2nccs2)c(-c2ccnc3ccccc23)s1` [GW693542], the “%Inh” value in the experiment with AAK1 (setting [1]) worked out at 8%; in the experiment on ABL1-nonphosphorylated (setting [1]), 0%; with ABL1-phosphorylated (setting [1]) it was 6%; with ABL2 (setting [1]) it was 15%; in the experiment with ACVR1B (setting [1]), 14%; in the experiment with ACVR1 (setting [1]), 10%. Further, the “%Inh” value in the experiment on ACVR2A (setting [1]) is given as 0%.

For the compound `Cc1ccc(NC(=O)Nc2cccc(C(F)(F)F)c2)cc1` [GSK955403], the “%Inh” value with AAK1 (1 µM) is listed as 26%; with ABL1-nonphosphorylated (1 µM) it was 49%; in the experiment on ABL1-phosphorylated (1 µM), 23%; in the experiment on ABL2 (1 µM) it was 3%; with ACVR1B (1 µM) it was 85%; with ACVR1 (1 µM), 10%. Also, the “%Inh” value with ACVR2A (1 µM) was determined as 2%.

In the case of `COc1ccc(Nc2nccc(-c3cccc(NC(=O)c4cc5cc(F)ccc5[nH]4)c3)n2)cc1` [GSK1229782], the “%Inh” value in the experiment with AAK1 (setting [1]) amounted to 47%; with ABL1-nonphosphorylated (setting [1]), 85%; in the experiment with ABL1-phosphorylated (setting [1]) it was 78%; in the experiment on ABL2 (setting [1]), 53%; in the experiment on ACVR1B (setting [1]) it was 0%; with ACVR1 (setting [1]) it was 9%. Moreover, the “%Inh” value in the experiment with ACVR2A (setting [1]) is reported as 13%.

On to `Cl.O=C(Nc1cccc(-c2nn3ncccc3c2-c2ccnc(Nc3cccnc3)n2)c1)c1c(F)cccc1F` [GSK312879], for which the “%Inh” value in the experiment with AAK1 (setting [1]) is reported as 0%; in the experiment with ABL1-nonphosphorylated (setting [1]) it was 0%; in the experiment on ABL1-phosphorylated (setting [1]) it was 0%; with ABL2 (setting [1]), 21%; in the experiment on ACVR1B (setting [1]) it was 0%; in the experiment on ACVR1 (setting [1]) it was 0%. For the same compound, the “%Inh” value in the experiment with ACVR2A (setting [1]) was determined as 0%.

Turning to `O=C(Nc1n[nH]c2nc(-c3nccs3)c(Br)cc12)C1CCCC1` [SB-742609], the “%Inh” value in the experiment on AAK1 (setting [1]) stood at 15%; in the experiment with ABL1-nonphosphorylated (setting [1]) it was 7%; with ABL1-phosphorylated (setting [1]), 1%; with ABL2 (setting [1]), 25%; in the experiment with ACVR1B (setting [1]), 0%; in the experiment with ACVR1 (setting [1]) it was 7%. Also, in the experiment with ACVR2A (setting [1]), the “%Inh” value came out at 0%.

Take `O=C1NC(=O)C(N2CCc3ccccc32)=C1c1ccccc1Cl` [SB-373598]: the “%Inh” value in the experiment on AAK1 (setting [1]) was found to be 7%; with ABL1-nonphosphorylated (setting [1]), 12%; in the experiment with ABL1-phosphorylated (setting [1]), 97.7%; in the experiment with ABL2 (setting [1]), 15%; with ACVR1B (setting [1]) it was 35%; in the experiment on ACVR1 (setting [1]), 27%. The “%Inh” value with ACVR2A (setting [1]) is listed as 25%.

Turning to `Cc1nnc(-c2ccc3occ(-c4ccc(S(C)=O)cc4)c3c2)[nH]1` (centres unmarked), the “%Inh” value in the experiment on AAK1 (setting [1]) was 25%; in the experiment on ABL1-nonphosphorylated (setting [1]), 17%; in the experiment with ABL1-phosphorylated (setting [1]), 0%; with ABL2 (setting [1]), 7%; in the experiment with ACVR1B (setting [1]), 0%; in the experiment with ACVR1 (setting [1]), 0%. The “%Inh” value in the experiment on ACVR2A (setting [1]) came to 23%.

Take `COc1ccc2nc(-c3cccc(C)n3)nc(Nc3ccncc3)c2c1` [GSK204919]: the “%Inh” value in the experiment with AAK1 (setting [1]) stood at 0%; in the experiment on ABL1-nonphosphorylated (setting [1]), 0%; in the experiment on ABL1-phosphorylated (setting [1]) it was 0%; in the experiment on ABL2 (setting [1]), 12%; in the experiment on ACVR1 (setting [1]), 0%; with ACVR2A (setting [1]), 0%.

Turning to `CS(=O)(=O)c1ccc(-c2c(-c3ncn[nH]3)sc(N3CCOCC3)c2C#N)cc1`, the “%Inh” value is 18% in the experiment on AAK1 (setting [1]); 30% in the experiment with ABL1-nonphosphorylated (setting [1]); 13% in the experiment with ABL1-phosphorylated (setting [1]); 7% with ABL2 (setting [1]); 14% in the experiment with ACVR1B (setting [1]); 0% in the experiment on ACVR1 (setting [1]). Besides, the “%Inh” value with ACVR2A (setting [1]) came to 0%.

In the case of `COc1cc(Nc2nccc(N3CCC(NC(=O)Nc4cc(C)ccc4C)C3)n2)cc(OC)c1OC` (centres unmarked) [GSK1379762], the “%Inh” value in the experiment with AAK1 (setting [1]) is listed as 46%; in the experiment on ABL1-nonphosphorylated (setting [1]), 0%; in the experiment with ABL1-phosphorylated (setting [1]) it was 0%; in the experiment on ABL2 (setting [1]), 22%; with ACVR1B (setting [1]), 0%; with ACVR1 (setting [1]) it was 12%. Moreover, the “%Inh” value in the experiment on ACVR2A (setting [1]) is listed as 0%.

As for `O=c1cc(N2CCOCC2)nc2n(Cc3cccc(Cl)c3Cl)ccn12` [GSK2286295], the “%Inh” value was 6% in the experiment on AAK1 (setting [1]); 0% in the experiment on ABL1-nonphosphorylated (setting [1]); 0% with ABL1-phosphorylated (setting [1]); 3% with ABL2 (setting [1]); 0% with ACVR1B (setting [1]); 0% in the experiment with ACVR1 (setting [1]). The “%Inh” value in the experiment on ACVR2A (setting [1]) came out at 0%.

On to `Cc1cccc(-c2nc(C)cc(Nc3ccncc3)n2)n1` [GSK257997], for which the “%Inh” value in the experiment on AAK1 (setting [1]) is recorded as 99.8%; with ABL1-nonphosphorylated (setting [1]), 0%; in the experiment on ABL1-phosphorylated (setting [1]), 0%; in the experiment with ABL2 (setting [1]) it was 6%; in the experiment with ACVR1B (setting [1]) it was 78%; in the experiment with ACVR1 (setting [1]) it was 15%. Moreover, the “%Inh” value in the experiment with ACVR2A (setting [1]) stood at 0%.

As for `COc1cccc(-c2cc(-c3c[nH]nc3-c3ccccn3)ccn2)c1` [GW680338], the “%Inh” value amounted to 4% with AAK1 (setting [1]); 0% in the experiment on ABL1-nonphosphorylated (setting [1]); 3% in the experiment on ABL1-phosphorylated (setting [1]); 0% in the experiment on ABL2 (setting [1]); 50% with ACVR1B (setting [1]); 24% in the experiment on ACVR1 (setting [1]). Also, in the experiment with ACVR2A (setting [1]), the “%Inh” value was 9%.

As for `COc1ccc(C2=C(Nc3cccc(C(=O)O)c3)C(=O)NC2=O)cc1` [SB-390765], the “%Inh” value with AAK1 (setting [1]) is given as 4%; with ABL1-nonphosphorylated (setting [1]), 35%; with ABL1-phosphorylated (setting [1]), 0%; with ABL2 (setting [1]), 1%; in the experiment on ACVR1B (setting [1]), 7%; in the experiment on ACVR1 (setting [1]) it was 100%. Besides, the “%Inh” value with ACVR2A (setting [1]) turned out to be 0%.

As to `Cl.Oc1ccc(-c2nc(-c3ccccc3)[nH]c2-c2ccncc2)cc1` [SB-428218], the “%Inh” value in the experiment with AAK1 (setting [1]) was found to be 7%; with ABL1-nonphosphorylated (setting [1]), 72%; in the experiment with ABL1-phosphorylated (setting [1]), 56%; with ABL2 (setting [1]) it was 30%; with ACVR1B (setting [1]), 0%; in the experiment on ACVR1 (setting [1]) it was 7%. Besides, the “%Inh” value in the experiment on ACVR2A (setting [1]) is reported as 0%.
